Laboratory results taken from the supplement of paper PMC6555819.

What was measured:
Assay in all cases: PBM binding z-score (relative to random genomic background probes); higher = stronger binding; sequences stand for … in GC…GCGATTGACAGCGTAGAATGAAGG
[1] = test system: FXR:RXRa (NR concentration 270 nM, RXRa partner concentration 90 nM)
Outline: (§1)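 Probes were double-stranded and carried 34-nt variable regions with direct-repeat seeds, single-nucleotide variants, half-site ablations and random human genomic background sequences, printed on custom Agilent 4×180K protein-binding microarrays. Arrays were incubated 1 h with ligand-free nuclear receptor dimers in PBS pH 7.4, 2% milk, 0.02% Triton X-100, 1 mM DTT, 0.2 mg/mL BSA and 0.4 mg/ml salmon testes DNA. Antibodies against each partner (one per run) detected binding, and scanned fluorescence was regression-normalized. Binding z-scores use the random background probes as reference.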

[2] = test system: LXRa:RXRa (NR concentration 270 nM, RXRa partner concentration 90 nM)
Outline: as §1

[3] = test system: LXRa homodimer (NR concentration 270 nM)
Outline: as §1

[4] = test system: LXRb:RXRa (NR concentration 270 nM, RXRa partner concentration 90 nM)
Outline: as §1

[5] = test system: LXRb homodimer (NR concentration 270 nM)
Outline: as §1

[6] = test system: PPARa:RXRa (NR concentration 270 nM, RXRa partner concentration 90 nM)
Outline: as §1

[7] = test system: PPARg:RXRa (NR concentration 180 nM, RXRa partner concentration 90 nM)
Outline: as §1

[8] = test system: PPARg:RXRa 270nM:90nM, anti-RXR (NR concentration 270 nM, RXRa partner concentration 90 nM)
Outline: as §1

[9] = test system: PPARg:RXRa 30nM:10nM, anti-RXR (NR concentration 30 nM, RXRa partner concentration 10 nM)
Outline: as §1

[10] = test system: PPARg:RXRa 90nM:30nM, anti-RXR (NR concentration 90 nM, RXRa partner concentration 30 nM)
Outline: as §1

[11] = test system: PPARg:RXRa DBDmut IVT, anti-RXR (DBD mutation: RXRa K156A/R161A, NR concentration 270 nM, RXRa partner concentration 90 nM)
Outline: as §1

[12] = test system: PPARg:RXRa IVT, anti-PPARg (NR concentration 270 nM, RXRa partner concentration 90 nM)
Outline: as §1

[13] = test system: PPARg DBDmut:RXRa IVT, anti-PPARg (DBD mutation: PPARg1 K132A/R137A, NR concentration 270 nM, RXRa partner concentration 90 nM)
Outline: as §1

[14] = test system: PPARg DBDmut IVT, anti-PPARg (DBD mutation: PPARg1 K132A/R137A, NR concentration 270 nM)
Outline: as §1

[15] = test system: PPARg homodimer (NR concentration 180 nM)
Outline: as §1

[16] = test system: PXR:RXRa (NR concentration 270 nM, RXRa partner concentration 90 nM)
Outline: as §1

[17] = test system: PXR homodimer (NR concentration 270 nM)
Outline: as §1

[18] = test system: RARa:RXR (NR concentration 270 nM, RXRa partner concentration 90 nM)
Outline: as §1

[19] = test system: RARa homodimer (NR concentration 270 nM)
Outline: as §1

[20] = test system: RARb:RXRa (NR concentration 270 nM, RXRa partner concentration 90 nM)
Outline: as §1

| Sequence | PBM binding z-score [1] | PBM binding z-score [2] | PBM binding z-score [3] | PBM binding z-score [4] | PBM binding z-score [5] | PBM binding z-score [6] | PBM binding z-score [7] | PBM binding z-score [8] | PBM binding z-score [9] | PBM binding z-score [10] | PBM binding z-score [11] | PBM binding z-score [12] | PBM binding z-score [13] | PBM binding z-score [14] | PBM binding z-score [15] | PBM binding z-score [16] | PBM binding z-score [17] | PBM binding z-score [18] | PBM binding z-score [19] | PBM binding z-score [20] |
| --- | --- | --- | --- | --- | --- | --- | --- | --- | --- | --- | --- | --- | --- | --- | --- | --- | --- | --- | --- | --- |
| CCTAGCAGGCCAGGGTCACTTAAGCATTTCGCTT | 1.75 | 1.64 | -0.562 | 1.91 | -1.39 | 2.77 | 0.597 | 1.54 | -0.349 | 0.831 | 0.351 | 1.01 | -1.25 | -0.972 | 0.813 | 2.15 | -0.248 | 2.71 | 0.0986 | 2.54 |
| ATCGAAAGGTCGACGACGTGAGTATACACCGTTT | 3.9 | 3.08 | -0.00126 | 2.61 | 0.501 | 4.21 | 2.29 | 2.7 | 0.988 | 1.77 | 0.416 | 1.22 | 1.4 | 1.43 | 1.37 | 2.32 | -0.182 | 3.07 | 0.0928 | 3.72 |
| TCTATTAGTCGAAGGGCAACCGACGAGTCCGTTT | 0.678 | 0.643 | 0.0615 | 0.638 | 0.475 | 0.751 | 0.274 | 2.2 | 3.57 | 2.77 | 2.28 | 0.642 | 0.468 | 0.866 | 0.702 | 0.597 | 0.535 | 0.379 | 0.63 | 1.36 |
| CTCGAAAGGTCGGTTGAGGTGATTATACGGATAA | 2.6 | 1.84 | -0.0507 | 1.68 | -0.13 | 2.79 | 0.571 | 1.14 | 0.341 | 0.688 | 0.246 | 0.642 | 0.351 | 0.785 | 1.2 | 3.74 | 0.3 | 2.2 | 0.287 | 2.85 |
| ACAGACAGGTGAGTGAAGGTAACTCGGCTGGACG | 0.29 | 0.0989 | -0.627 | -0.781 | -0.86 | -0.0904 | 0.606 | 0.0767 | -0.28 | -0.126 | 0.175 | 0.33 | -0.433 | -0.413 | 0.0145 | -0.486 | -0.431 | -0.0751 | -0.294 | 0.411 |
| GCTATTAGTTGAAAGGGCAACCGTATGATTCTCG | 0.693 | 0.878 | 0.327 | 1.1 | -0.2 | 2.2 | 2.64 | 4.69 | 2.25 | 4.37 | 0.503 | 1.17 | 0.375 | 0.271 | 1.91 | 1 | 0.322 | 1.49 | 0.819 | 2.11 |
